We go through 24 compounds from PubChem BioAssay (NCATS).

Several values for one entry are separate records, joined by “and”; a condition that tells them apart may be missing. Identical values can stand only once. Results filed as inconclusive are left out. A number with no mark means an inactive call. Activity calls are given as the source filed them. The call rests on the fitted dose curve; in most records, active means well fitted inhibition curve with a large enough effect; inconclusive means small, poorly fitted or top-dose-only effect; inactive means no such curve, though single readings can be large or run the other way.
On the % scale 0 is the no-effect control and ±100 the full control effect; potency means the concentration at half of the fitted maximal effect.

This experiment is described as follows: Primary qHTS for inhibitors of nuclear receptor binding SET domain protein 2 (NSD2) in an RCH-ACV wild type WT cells (2C) (AID 1645877). Further: nearly all actives have a fitted effect of over 70% in size. To be noted: RCH-ACV (leukaemia line) NSD2 WT (2C) viability, CellTiter-Glo, 72 h; series mostly up to 44.9 µM; activity change, negative = cell killing: at the top concentration. A general note: Quantitative high-throughput screening tests each substance at several concentrations.
As to `C[N+]1(C)[C@@H]2CC[C@H]1CC(OC(=O)C(CO)c1ccccc1)C2` (some centres undefined), the “activity change, negative = cell killing” value was 0.649%.
Take `OC(O)C(Cl)(Cl)Cl`: the “activity change, negative = cell killing” value is -18%.
With `C1CN2CCC1CC2`, the “activity change, negative = cell killing” value was 3.63%.
`O=C(CCCCl)c1ccc(F)cc1`: the compound was classed as inactive.
In the case of `c1ccc2nc(N3CCNCC3)ccc2c1`, the “activity change, negative = cell killing” value is -10.5%.
`CC(C)[N+](C)(CCC(C(N)=O)(c1ccccc1)c1ccccc1)C(C)C`: the result was inactive.
Take `CC(C)C(Br)C(=O)NC(N)=O` (centres undefined): the “activity change, negative = cell killing” value was 3.13%.
`COc1cc(N)c(Cl)cc1C(=O)NC1CN2CCC1CC2` (centres undefined): the “activity change, negative = cell killing” value is 4.93%.
Regarding `N#Cc1nn(-c2c(Cl)cc(C(F)(F)F)cc2Cl)c(N)c1S(=O)C(F)(F)F` (centres undefined), the Potency was 21.1 µM (active).
As to `C#C[C@]1(O)CC[C@H]2[C@@H]3CCC4=CC(=O)CCC4=C3C=C[C@@]21CC`, the “activity change, negative = cell killing” value is -2.68%.
For `COCC(=O)N(c1c(C)cccc1C)C(C)C(=O)OC` (centres undefined), the “activity change, negative = cell killing” value is 4.49%.
With `ClC1=C(Cl)C2(Cl)C(CBr)CC1(Cl)C2(Cl)Cl` (centres undefined), the “activity change, negative = cell killing” value is 7.23%.
The same measure, in the same setting: to `CC(Cc1ccc2c(c1)OCO2)NO` (centres undefined) belongs -24.9% [at 91.9 µM]; to `Oc1c(Br)cc(Br)cc1Br`, -17.2%; to `NCc1cccnc1`, -0.475%.
Regarding `C[C@@H]1O[C@@H](O[C@@H]2C=C3CC[C@@H]4[C@H](CC[C@]5(C)[C@@H](c6ccc(=O)oc6)CC[C@]45O)[C@@]3(C)CC2)[C@H](O)[C@H](O)[C@H]1O`, the Potency was 13.2 nM (active) and 7.5 nM (active).
In the case of `CN(C)C(=O)Oc1cc(OC(=O)N(C)C)cc(C(O)CNC(C)(C)C)c1` (centres undefined), the “activity change, negative = cell killing” value was -6.4%.
Take `CN1C(=O)CN=C(c2ccccc2)c2cc([N+](=O)[O-])ccc21`: the “activity change, negative = cell killing” value is 5.12%.
With `CCS(=O)(=O)C(C)(C)S(=O)(=O)CC`, the “activity change, negative = cell killing” value was -18.7%.
On to `C[N+](C)(C)CCOC(=O)C(O)(c1ccccc1)c1ccccc1`, for which the “activity change, negative = cell killing” value is -10.1%.
With `C[C@]12CC[C@H]3[C@@H](CCC4=CC(=O)CC[C@@H]43)[C@@H]1CC[C@@H]2O`, the “activity change, negative = cell killing” value is -18.6%.
As for `CCNc1nc(Cl)nc(NCC)n1`, the “activity change, negative = cell killing” value was -0.388%.
Consider `C[C@]12CC[C@H]3[C@@H](CC=C4C[C@@H](O)CC[C@@]43C)[C@@H]1CC[C@@H]2O`, for which the “activity change, negative = cell killing” value is -8.67%.
Turning to `CCN1CCCC1CNC(=O)C(O)(c1ccccc1)c1ccccc1` (centres undefined), the “activity change, negative = cell killing” value is -6.61%.
